Measurements published in PubChem BioAssay AID435019 (Southern Research Specialized Biocontainment Screening …, 2010).
Among all 2,300 compounds or so, about 1,200 (52%) were called active. How the calls were made is not given here. The set was probably picked from earlier hits. This is one part of the list. Entries with a potency or affinity are not part of this list.

test: mammalian cell cytotoxicity, dose response, cytotoxicity control for M. tuberculosis inhibitor project (AID 435019); details: cytotoxicity counter-screen; series mostly up to 40 µM;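 further: lower values mean fewer viable cells so more cytotoxicity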

SMILES	outcome
O=S(=O)(Nc1ccc2[nH]ncc2c1)c1ccccc1Cl	inactive
CC(C)(C)C1CCc2nc(NC(=O)Cc3cn4ccsc4n3)sc2C1 (centres undefined)	inactive
COC(=O)[C@H](CCSC)NC(=O)N1CCN(c2cccc(C(F)(F)F)c2)CC1	inactive
Cc1cc2c(cc1C)/C(=N/NC(=O)c1ccccn1)CCC2	inactive
O=C(NNC1CC(=O)N(c2ccc(Br)cc2)C1=O)c1ccccn1 (centres undefined)	inactive
Cc1nn(-c2ccccc2)c(Cl)c1C(=O)Nc1nnc(C2CCCCC2)s1	inactive
Cc1nn(-c2ccccc2)c(Cl)c1/C=C/C(=O)c1ccccc1	inactive
Cc1cccc(C)c1OCCCCc1c(C)n[nH]c1C	inactive
COC(=O)CCc1sc(Nc2ccc(Br)cc2)nc1-c1ccc(OC)cc1	inactive
COc1cccc(NC(=O)CNC(=O)Cn2cnc3sc4c(c3c2=O)CCCC4)c1	inactive
COC(=O)c1cc(-c2cccc(OC)c2)on1	inactive
CCNC(=S)NN=C1c2ccccc2-c2ccccc21	inactive
Cn1/c(=N/NC(=O)c2cccc(OC(F)F)c2)sc2ccccc21	inactive
CC(OC(=O)COc1ccc(Nc2ccccc2)cc1)C(=O)N(C)c1ccccc1 (centres undefined)	inactive
C[n+]1c(-c2ccccc2)cc(CCCCc2cc(-c3ccccc3)[n+](C)c(-c3ccccc3)c2)cc1-c1ccccc1	inactive
CC1CC(C)CN(C(=O)C2CCC(CNc3c(N4CCCCC4)c(=O)c3=O)CC2)C1 (centres undefined)	inactive
CCC(C)c1ccc2oc(-c3ccc(NC(=O)c4ncn[nH]4)cc3)nc2c1 (centres undefined)	inactive
CCC1CSC(Nc2ccc(C(=O)/C=C/c3cccc(C)c3)cc2)=N1 (centres undefined)	inactive
CCOC(=O)COc1cc([N+](=O)[O-])cc2cccnc12	inactive
CC(/C=C/C=C/c1ccccc1)=N\NC(=O)c1cccnc1	inactive
O=C(c1ccccc1)c1c[nH]c(C(=O)NNc2ccccc2)c1	inactive
COc1ccc(Cc2nc3ccc(C(=O)NCCCSC)cc3o2)cc1OC	inactive

SMILES	outcome
Cc1ncc(C23CC4CC(CC(C4)C2)C3)[nH]1	inactive
COc1cc(/C=C2\C(=O)NN(c3ccc(C)cc3)C2=O)cc([N+](=O)[O-])c1O	inactive
CC(C)(C)NC(=O)COC(=O)c1cc(Br)ccc1Cl	inactive
Cc1nonc1OCCNCCNc1ccc([N+](=O)[O-])c2cccnc12	inactive
O=C1C(Br)=Cc2cccc3cccc1c23	inactive
C=C[C@]1(C)C[C@@H](OC(=O)CSCCN(CC)CC)[C@]2(C)C(C)CC[C@]3(CCC(=O)[C@H]32)[C@@H](C)[C@@H]1O (some centres undefined)	inactive
Cc1noc(C)c1COc1ccc(C(=O)OCC(=O)NC23CC4CC(CC(C4)C2)C3)cc1	inactive
O=Cc1ccc(-c2ccc(Cl)cc2Cl)[nH]1	inactive
O=C(N[C@H]1CCC(=O)N(CCSc2ccc(Br)cc2)CC1)OCc1ccccc1	inactive
CN(C(=O)COC(=O)c1sc2ccccc2c1Cl)C1CCCCC1	inactive
N#CCCN(C(=O)COC(=O)CCc1c[nH]c2ccccc12)c1ccc(F)cc1	inactive
COc1ccc(OC)c(C(=O)NC(CC(N)=O)c2ccc(NCc3ccc(F)c(F)c3)c([N+](=O)[O-])c2)c1 (centres undefined)	inactive
O=[N+]([O-])c1cn(-c2nc(-c3ccco3)cc(C(F)(F)F)n2)cn1	inactive
CC(C)(O)C#Cc1ccc(C(=O)Nc2ccc3c(c2)OCO3)s1	inactive
CC1(C)OC(=O)C(=Cc2ccc[nH]2)C(=O)O1	inactive
Cc1ccccc1Cn1cc(NC(=O)c2noc(C(C)C)c2[N+](=O)[O-])cn1	inactive
Cc1ccc(C2=NCCn3c2c2ccccc2[n+]3[O-])cc1	inactive
O=S(=O)(c1ccc(Oc2ccc3oc4ccccc4c3c2)nc1)N1CCCC1	inactive
O=c1[nH][nH]c(-c2ccccc2O)c1C(C[N+](=O)[O-])c1cccc(Cl)c1 (centres undefined)	inactive
Cc1ccc(C(=O)n2c(N)nc3ccccc32)cc1	inactive
Cc1ccc(NCCC(=O)c2ccc(Br)cc2)cc1	inactive
COc1ccc(N/C=C/c2nc(SC)nnc2C)cc1	inactive

SMILES	outcome
O=C(c1cc([N+](=O)[O-])ccc1N1CCOCC1)N1CCN(S(=O)(=O)c2cc(Cl)ccc2Cl)CC1	inactive
COc1ccc(N2CCN(C(=O)c3cc4c(C)nc5ccccc5c4o3)CC2)cc1	inactive
CC(=O)c1ccc(NC(=O)c2cc(CC(C)C)on2)cc1	inactive
CN(CC(=O)Nc1ccc(OC(F)(F)F)cc1)C(=O)/C=C/c1cc2c(cc1[N+](=O)[O-])OCO2	inactive
CCOC(=O)CSc1nc(N)c(C(=O)Nc2ccc(N(C)C)cc2)s1	inactive
CCOc1ccc(NC(=O)N(C2CCCCC2)C(C)c2ccncc2)cc1 (centres undefined)	inactive
CCCc1ccc(OCc2ccccc2)c2c(=O)cc(C(=O)OCC)oc12	inactive
O=C(Nc1cccnc1Cl)c1cc(-c2ccco2)on1	inactive
Cc1cc(C)n(-c2ccc(C(=O)Oc3ccc4c(c3)OCO4)cc2)n1	inactive
COc1ccc(-c2nsc3c(N4CCCCC4C)ncnc23)cc1 (centres undefined)	inactive
Cc1ccc(N/C=C2\C(=O)C3(C)CCC2C3(C)C)cc1C (centres undefined)	inactive
COc1ccccc1OC(=O)c1ccc(S(=O)(=O)N(C)C)cc1	inactive
O=C(CCC(=O)OCc1ccc(C(=O)Oc2ccc(Cl)cc2)cc1)Nc1ccccc1	inactive
CSc1ccc(CNC(=O)c2ccc(NC(=O)C3=CSCCO3)cc2)cc1	inactive
CCC1(c2ccccc2)NC(=O)N(CC(=O)Nc2ccc(S(=O)(=O)NC3=NCCCCC3)cc2)C1=O (centres undefined)	inactive
CC(=O)/C(=N\Nc1ccc(C)cc1)N1CCOCC1	inactive
O=[N+]([O-])c1ccc(CN2CCN(c3ccc(Cl)cc3)CC2)o1	inactive
CCOC(=O)C1CCN(CC(O)COc2ccc(C(C)(C)CC)cc2)CC1 (centres undefined)	inactive
C[N+](C)(CCCCCC[N+](C)(C)CCCN1C(=O)c2cccc3cccc(c23)C1=O)CCCN1C(=O)c2cccc3cccc(c23)C1=O	inactive
O=C(c1ccccc1)c1nn(-c2ccc(Cl)cc2)cc1C(=O)c1cc2ccccc2oc1=O	inactive
COc1c[nH]n(C2CCCCC2)c(=O)c1=O	inactive
CCOc1ncccc1C(=O)OCC(=O)N1CCc2ccccc21	inactive

SMILES	outcome
CS(=O)(=O)c1ccc([C@@H](O)[C@@H](CF)NC(=O)C(Cl)Cl)cc1	inactive
O=C(O)Cc1c[nH]c2ccc(O)cc12	inactive
Cc1ccc(-c2cn3cccnc3n2)cc1NC(=O)c1ccc(Br)o1	inactive
O=C(CSC1=NC(=O)C(c2ccccc2)C(=O)N1)Nc1ccccc1Cl (centres undefined)	inactive
O=C(Nc1nc2nc(-c3ccccc3)cc(=O)n2[nH]1)c1ccccc1	inactive
CCOC(=O)CSc1ccc(C(=O)Nc2ccc(OC)cc2)cn1	inactive
O=C1N=C(N2CCC(Cc3ccccc3)CC2)S/C1=C/c1cn[nH]c1-c1ccccc1	inactive
C=CCSc1n[nH]c(-c2ccc(OCCCC)cc2)n1	inactive
CCOC(=O)c1c(C)[nH]c(N=Nc2ccc(OC)cc2)c1C	inactive
Cc1ccc2nc(SCC(=O)Nc3ccc4c(c3)CCC4)[nH]c2c1	inactive
O=C(CSCc1ccc([N+](=O)[O-])cc1)N/N=C/c1ccncc1	inactive
CCOC(=O)COc1ccc(S(=O)(=O)NCCC2=CCCCC2)cc1	inactive
O=c1oc2ccccc2c2c1nc(C(F)(F)F)n2-c1ccccc1	inactive
CCOC(=O)c1cn[nH]c1N	inactive
CCCCc1ccc(NC(=S)N2CCN(c3ncccn3)CC2)cc1	inactive
CC(=O)/C(=C\Nc1ccc(OCc2ccccc2)cc1)c1ccccc1	inactive
CCCCCCC(=O)N/N=C/c1ccc(Br)cc1	inactive
CC/C(C)=N/NC(=S)NCc1ccco1	inactive
CC(C)OC(=O)c1ccc(COC(=O)c2cnccn2)cc1	inactive
C/C(=N/NC(=O)c1ccccn1)c1c[nH]c2ccccc12	inactive
O=C(OCC(=O)N1CCC(c2ccccc2)=N1)c1ccc(Cl)s1	inactive
Cc1ccc(C(=O)O/N=C(\N)c2ccc(Br)cc2)cc1C	inactive

SMILES	outcome
COC(=O)c1ccc(COC(=O)CCc2nc(-c3ccccc3)c(-c3ccccc3)o2)cc1	inactive
Cc1cc(=O)oc2cc(OC(=O)C3CCN(C(=O)c4ccc(F)cc4)CC3)ccc12	inactive
Cc1ccc(C(=O)N2N=C(CC(C)C)CC2(O)C(F)(F)F)o1 (centres undefined)	inactive
Nc1ccc2c(c1)Cc1ccccc1-2	inactive
CCCC(=O)Nc1sc2c(c1C#N)CCCCC2	inactive
CCOC(=O)CSc1nnc(-c2c[nH]c3ccccc23)o1	inactive
CCOC(=O)Cn1c(C)c(Br)c(=O)c2cccc(C)c21	inactive
Cc1ccc(/C=C2\SC(N3CCCC3)=NC2=O)cc1	inactive
CN(C)C/C=C/C(=O)Nc1cccc(-c2c[nH]c3ncnc(Oc4ccc(NC(=O)CC(=O)Nc5ccc(F)cc5)cc4F)c23)c1	inactive
CSc1nsc(SCC(=O)N2CCCCC2)n1	inactive
NNC(=S)NCc1ccc2c(c1)OCO2	inactive
Cc1cc(NC(=O)c2noc3c2CCCC3)nn1Cc1ccc(Cl)cc1	inactive
CCOc1ccc(/C=N/OCC(=O)Nc2cc(C)on2)cc1	inactive
COCCCN=C1NN=C(c2cc(C)n(Cc3ccco3)c2C)CS1	inactive
Cc1ccc(C2=NN(C)c3nc4ccccc4n3C2)cc1	inactive
COc1ccc(OC)c(CN2CCN(C(=O)CNC(=O)c3ccc(C(C)(C)C)cc3)CC2)c1	inactive
Cc1cc(NC(=O)CCN2C(=O)C3C4C=CC(C4)C3C2=O)ccc1Br (centres undefined)	inactive
COc1ccc(-c2c(C#Cc3ccsc3)c3ccccc3n2C)cc1	inactive
CCOC(=O)c1ccc(NC(=O)C(C)Sc2nc(O)c(-c3ccccc3)c(=O)[nH]2)cc1 (centres undefined)	inactive
O=C(Nc1ccc(C2=NCCN2)cc1)c1ccc(Cl)c(C(=O)Nc2ccc(C3=NCCN3)cc2)c1	inactive
CC(=O)c1sc(NC(=O)c2cc(=O)c3ccccc3o2)nc1C	inactive
